In PubChem BioAssay (EPA / NIEHS) one finds AC50 and outcome data, which are given here for four molecules.

Structures are written as SMILES. Active and inactive are the calls of the source. The calls were made as follows: active = hit-call score of the fitted dose curve at least 0.9, where 1 is the maximum; inactive = score below 0.9.

Common to all, as to details: mRNA level, 48 h; actives raise or lower the signal
Read-out in assay [1]: CYP2C8 (gene 1558)
As to the kind of experiment: LTEA_HepaRG_CYP2C8: Life Technologies and Expression Analysis (LTEA) Assay for CYP2C8 using HepaRG (AID 2283483). The gist of the method: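 HepaRG (human liver line), 48 h chemical exposure, 8-pt half-log series from 100 uM, 0.5% DMSO vehicle. Readout: CYP2C8 transcript by qRT-PCR, housekeeping-normalized. Bidirectional fit vs DMSO baseline.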

Read-out in assay [2]: CYP2C9 (gene 1559)
As to the kind of experiment: LTEA_HepaRG_CYP2C9: Life Technologies and Expression Analysis (LTEA) Assay for CYP2C9 using HepaRG (AID 2283484). The essentials:
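HepaRG, 48 h dosing, 8-pt half-log series, top 100 uM, 0.5% DMSO vehicle. Read-out: CYP2C9 transcript by TaqMan qRT-PCR, housekeeping-normalized (ACTB/GAPDH/POLR2A). Gain or loss fitted vs DMSO baseline.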

Read-out in assay [3]: CYP2E1 (gene 1571)
As to the kind of experiment: LTEA_HepaRG_CYP2E1: Life Technologies and Expression Analysis (LTEA) Assay for CYP2E1 using HepaRG (AID 2283485). The gist of the method: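 Assay uses 48 h exposure of HepaRG hepatic cells, eight concentrations to 100 uM. Expression of CYP2E1 is quantified by TaqMan qRT-PCR with ACTB, GAPDH and POLR2A normalization; curves fitted in both directions relative to vehicle.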

Read-out in assay [4]: CYP4A11 (gene 1579)
As to the kind of experiment: LTEA_HepaRG_CYP4A11: Life Technologies and Expression Analysis (LTEA) Assay for CYP4A11 using HepaRG (AID 2283486). The essentials: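 Differentiated HepaRG cells, serum-free induction medium, exposed 48 h in duplicate to 8-point half-log series from 100 uM in 0.5% DMSO. CYP4A11 mRNA measured by qRT-PCR, normalized to ACTB, GAPDH, POLR2A; bidirectional fit versus DMSO.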

Read-out in assay [5]: Cytochrome P450 3A4 (Homo sapiens) (UniProt P08684)
As to the kind of experiment: LTEA_HepaRG_CYP3A4: Life Technologies and Expression Analysis (LTEA) Assay for CYP3A4 using HepaRG (AID 2283487). The essentials:
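HepaRG, 48 h exposure, 8-pt CRC from 100 uM (half-log), 0.5% DMSO, duplicates; serum-free induction medium. Readout: CYP3A4 mRNA, qRT-PCR, ACTB/GAPDH/POLR2A normalization. Bidirectional fit vs DMSO.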

Read-out in assay [6]: DNA damage-inducible transcript 3 (DDIT3), DDIT3 (gene 1649)
As to the kind of experiment: LTEA_HepaRG_DDIT3: Life Technologies and Expression Analysis (LTEA) Assay for DNA damage-inducible transcript 3 (DDIT3) using HepaRG (AID 2283488). The gist of the method: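 Eight-point concentration-response (100 uM highest, half-log dilutions) in HepaRG, 48 h, duplicate wells. Endpoint: qRT-PCR mRNA, normalized (ACTB, GAPDH, POLR2A), bidirectional fitting with DMSO as baseline.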

Read-out in assay [7]: Pro-epidermal growth factor (Homo sapiens) (UniProt P01133)
As to the kind of experiment: LTEA_HepaRG_EGF: Life Technologies and Expression Analysis (LTEA) Assay for Epidermal growth factor (EGF) using HepaRG (AID 2283489). The gist of the method: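 Differentiated human HepaRG cells, plated 48 h then switched to serum-free induction medium, were exposed for 48 h to test chemicals (8-point half-log series, top 100 uM, 0.5% DMSO). EGF mRNA was quantified by qRT-PCR, normalized to ACTB, GAPDH, POLR2A.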

Read-out in assay [8]: Early growth response protein 1 (EGR1) transcription factor, EGR1 (gene 1958)
As to the kind of experiment: LTEA_HepaRG_EGR1: Life Technologies and Expression Analysis (LTEA) Assay for Early growth response protein 1 (EGR1) transcription factor using HepaRG (AID 2283490). The gist of the method: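 HepaRG, 48 h exposure, 8-pt half-log series from 100 uM, 0.5% DMSO vehicle; EGR1 transcript by TaqMan qRT-PCR (Fluidigm array), housekeeping-normalized; bidirectional fit relative to DMSO baseline.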

Read-out in assay [9]: Cytochrome P450 3A7 (Homo sapiens) (UniProt P24462)
As to the kind of experiment: LTEA_HepaRG_CYP3A7: Life Technologies and Expression Analysis (LTEA) Assay for CYP3A7 using HepaRG (AID 2283492). The essentials: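 HepaRG cells plated 48 h, then dosed in serum-free induction medium for 48 h at 8 concentrations (top 100 uM, half-log steps, 0.5% DMSO). CYP3A7 mRNA by qRT-PCR, normalised to ACTB/GAPDH/POLR2A; bidirectional fit versus DMSO.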

Read-out in assay [10]: CYP3A5 (gene 1577)
As to the kind of experiment: LTEA_HepaRG_CYP3A5: Life Technologies and Expression Analysis (LTEA) Assay for CYP3A5 using HepaRG (AID 2283493). The essentials: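 Readout was CYP3A5 mRNA by qRT-PCR. HepaRG cultures were exposed for 48 h in serum-free induction medium to chemicals at up to 100 uM, and responses were fitted in both directions relative to DMSO vehicle.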

Read-out in assay [11]: Fatty Acid-Binding Protein 1 (FABP1), FABP1 (gene 2168)
As to the kind of experiment: LTEA_HepaRG_FABP1: Life Technologies and Expression Analysis (LTEA) Assay for Fatty Acid-Binding Protein 1 (FABP1) using HepaRG (AID 2283494). The gist of the method:
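qRT-PCR readout of FABP1 transcript (normalized to three housekeeping genes) after 48 h chemical exposure of HepaRG cells; eight concentrations, half-log steps, max 100 uM, 0.5% DMSO vehicle; gain or loss fitted relative to DMSO baseline.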

Read-out in assay [12]: Cytochrome P450 4A22 (Homo sapiens) (UniProt Q5TCH4)
As to the kind of experiment: LTEA_HepaRG_CYP4A22: Life Technologies and Expression Analysis (LTEA) Assay for Cytochrome P450 4A22 (CYP4A22) using HepaRG (AID 2283495). The essentials:
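qRT-PCR of CYP4A22 mRNA (Fluidigm TaqMan, normalized to three housekeeping genes) after 48 h chemical exposure of HepaRG cells; 8-point half-log series, top 100 uM, 0.5% DMSO vehicle. Bidirectional curve fitting vs DMSO baseline.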

Read-out in assay [13]: Cytochrome P450 7A1 (Homo sapiens) (UniProt P22680)
As to the kind of experiment: LTEA_HepaRG_CYP7A1: Life Technologies and Expression Analysis (LTEA) Assay for Cytochrome P450 7A1 (CYP7A1) using HepaRG (AID 2283496). The gist of the method:
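Using 0.5% DMSO as vehicle and baseline, chemicals were tested in duplicate over an 8-point range from 100 uM on HepaRG cells for 48 h; qRT-PCR signals were normalised to ACTB, GAPDH and POLR2A.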

Read-out in assay [14]: Glutamate-cysteine ligase catalytic (GCLC), GCLC (gene 2729)
As to the kind of experiment: LTEA_HepaRG_GCLC: Life Technologies and Expression Analysis (LTEA) Assay for Glutamate-cysteine ligase catalytic (GCLC) using HepaRG (AID 2283498). The essentials: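 HepaRG, 48 h exposure, 8-pt half-log series from 100 uM, 0.5% DMSO vehicle; TaqMan qRT-PCR for GCLC mRNA, housekeeping-normalized; bidirectional curve fit vs DMSO baseline.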

Read-out in assay [15]: growth arrest and DNA damage 45 (GADD45G), GADD45G (gene 10912)
As to the kind of experiment: LTEA_HepaRG_GADD45G: Life Technologies and Expression Analysis (LTEA) Assay for growth arrest and DNA damage 45 (GADD45G) using HepaRG (AID 2283499). The essentials: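 Differentiated human HepaRG cells in serum-free induction medium were exposed for 48 h to 8 half-log concentrations up to 100 uM in 0.5% DMSO, in duplicate. GADD45G mRNA was measured by TaqMan qRT-PCR, normalised to ACTB, GAPDH and POLR2A, and fitted bidirectionally against DMSO.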

Read-out in assay [16]: Glutamate-cysteine ligase regulatory (GCLM), GCLM (gene 2730)
As to the kind of experiment: LTEA_HepaRG_GCLM: Life Technologies and Expression Analysis (LTEA) Assay for Glutamate-cysteine ligase regulatory (GCLM) using HepaRG (AID 2283500). The gist of the method: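 In this multiplexed HepaRG gene-expression assay, GCLM mRNA change after 48 h treatment (8 concentrations, max 100 uM) was scored against DMSO by bidirectional curve fitting.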

Read-out in assay [17]: Glutathione S-transferase M3 (GSTM3), GSTM3 (gene 2947)
As to the kind of experiment: LTEA_HepaRG_GSTM3: Life Technologies and Expression Analysis (LTEA) Assay for Glutathione S-transferase M3 (GSTM3) using HepaRG (AID 2283501). The gist of the method: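 Differentiated HepaRG cells in serum-free induction medium were exposed in duplicate for 48 h to 8 half-log concentrations up to 100 uM in 0.5% DMSO. GSTM3 mRNA was measured by TaqMan qRT-PCR, normalized to ACTB/GAPDH/POLR2A, and fitted bidirectionally versus DMSO.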

Read-out in assay [18]: Glutathione S-Transferase (GSTA2), GSTA2 (gene 2939)
As to the kind of experiment: LTEA_HepaRG_GSTA2: Life Technologies and Expression Analysis (LTEA) Assay for Glutathione S-Transferase (GSTA2) using HepaRG (AID 2283497). The essentials: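 qRT-PCR readout of GSTA2 transcript, normalized to three housekeeping genes, fitted bidirectionally against 0.5% DMSO baseline. Differentiated HepaRG cells received compound for 48 h at 8 concentrations (top 100 uM, half-log steps).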

Chain of Cytochrome P450 3A4 (Homo sapiens) (P08684 whole entry, looked up): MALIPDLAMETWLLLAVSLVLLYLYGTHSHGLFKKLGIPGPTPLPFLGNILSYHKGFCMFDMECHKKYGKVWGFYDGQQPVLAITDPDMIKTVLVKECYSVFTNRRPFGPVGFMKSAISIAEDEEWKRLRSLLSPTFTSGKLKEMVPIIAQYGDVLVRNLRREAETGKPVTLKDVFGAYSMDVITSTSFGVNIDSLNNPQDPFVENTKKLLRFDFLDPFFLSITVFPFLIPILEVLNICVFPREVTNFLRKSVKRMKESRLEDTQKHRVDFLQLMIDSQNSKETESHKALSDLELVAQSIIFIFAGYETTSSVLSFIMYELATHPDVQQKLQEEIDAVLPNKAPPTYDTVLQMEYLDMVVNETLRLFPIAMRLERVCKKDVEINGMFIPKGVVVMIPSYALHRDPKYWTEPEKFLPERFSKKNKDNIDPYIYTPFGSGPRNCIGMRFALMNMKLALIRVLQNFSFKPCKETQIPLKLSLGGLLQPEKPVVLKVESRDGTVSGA
Chain of Cytochrome P450 3A7 (Homo sapiens) (P24462 whole entry, looked up): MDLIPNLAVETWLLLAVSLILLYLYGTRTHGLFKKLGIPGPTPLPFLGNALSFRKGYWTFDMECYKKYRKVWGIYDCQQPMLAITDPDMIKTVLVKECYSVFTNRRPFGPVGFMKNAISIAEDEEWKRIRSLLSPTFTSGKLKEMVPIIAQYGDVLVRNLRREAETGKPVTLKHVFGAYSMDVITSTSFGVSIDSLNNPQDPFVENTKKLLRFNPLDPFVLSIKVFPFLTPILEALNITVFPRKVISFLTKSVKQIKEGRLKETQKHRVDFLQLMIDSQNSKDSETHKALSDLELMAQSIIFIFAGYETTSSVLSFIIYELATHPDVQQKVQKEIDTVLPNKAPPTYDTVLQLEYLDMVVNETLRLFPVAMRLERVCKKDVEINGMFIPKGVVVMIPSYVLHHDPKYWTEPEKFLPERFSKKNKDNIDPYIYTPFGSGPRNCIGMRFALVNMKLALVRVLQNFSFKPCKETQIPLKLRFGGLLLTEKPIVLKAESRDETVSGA

For `N#CSCSC#N`, the AC50 in assay [1] is 89.4 µM (active); in assay [2], 66.5 µM (active); in assay [3], 82.9 µM (active); in assay [4] it was 81.5 µM (active); in assay [5], 77.2 µM (active); in assay [9], 59.5 µM (active). Further, the AC50 in [10] is 50 µM (active); in assay [11], 86.2 µM (active); in assay [12], 90.6 µM (active); in assay [13] it was 50 µM (active); in assay [16], 80.6 µM (active). For the same molecule, the molecule was classed as inactive in assay [6], in [7], in [8], in assay [14], in assay [15] and in assay [17].
In the case of `CC(COc1ccc(Oc2ccccc2)cc1)Oc1ccccn1` (configuration not stated), the result in assay [1], in assay [6], in assay [8], in assay [9], in [10] and in assay [11] was inactive. The result in [12], in assay [14], in assay [15], in assay [16] and in assay [17] was inactive. In addition, the AC50 is 35.7 µM (active) in [3]; 12.5 µM (active) in [4]; 11.8 µM (active) in assay [5]; 31.5 µM (active) in assay [7]; 19.9 µM (active) in assay [13].
With `C[Si](Cn1cncn1)(c1ccc(F)cc1)c1ccc(F)cc1`, the half-maximal activity concentration (AC50) in assay [1] was 71.8 µM (active); in assay [3], 19.4 µM (active); in [4], 25.9 µM (active); in [5] it was 82.4 µM (active); in assay [6] it was 31.9 µM (active); in assay [9] it was 81.9 µM (active). Further, the AC50 in assay [11] was 76.9 µM (active); in [12], 15.8 µM (active); in assay [13], 39.6 µM (active); in [15] it was 33.9 µM (active); in [16] it was 62.8 µM (active); in assay [17] it was 74.9 µM (active). In addition, the result in assay [7], in [8], in assay [10] and in [14] was inactive.
Take `CCOC(=O)CC(SP(=O)(OC)OC)C(=O)OCC` (configuration not stated): the result in [1], in assay [2], in assay [4], in [5], in assay [6] and in assay [7] was inactive. Further, the outcome in assay [8], in [9], in assay [10], in assay [11], in assay [12] and in [18] was inactive. For the same molecule, the molecule was called inactive in assay [14], in assay [15], in assay [16] and in [17]. For the same molecule, the values for the half-maximal activity concentration (AC50) in assay [3] and in assay [13] were 25.1 µM (active) and 50 µM (active), respectively.

The term AC50 denotes the concentration at which the activity in the assay is half-maximal.
